Inconclusive results are not listed. Values without a mark were called inactive. Calls follow the shape of the dose curve; as a rule, active = well fitted activation curve with a large enough effect; inconclusive = small, poorly fitted or top-dose-only effect; inactive = flat fitted curve, though single readings scatter. Where a SMILES comes first, the peptide text is derived from it. [ ]: non-standard residue; d: D form. Ala(indol-2-yl) = N[C@@H](Cc1cc2ccccc2[nH]1)C(=O)O; Aib = CC(C)(N)C(=O)O

The test in a line: Primary redox qHTS assay for identification of artifact compounds. (AID 1845223). Conditions: Amplex Red/HRP redox cycling with DTT, fluorescence; series mostly up to 53.8 µM; redox activity (% of DA3003): at the top concentration. An excerpt: PI: Alexander Tropsha Ph.D.
UNC Eshelman School of Pharmacy
University of North Carolina, Chapel Hill, North Carolina
Hits from high-throughput screening (HTS) of chemical libraries are often false positives due to their interference with the assay detection technology. In response to this problem, we generated the largest publicly available library of chemical liabilities and developed a free webtool to predict HTS artifacts, both of which are described herein. More specifically, we generated, curated, and integrated HTS datasets for thiol reactivity, redox activity, and luciferase (firefly and nano) activity. Using these curated datasets, we developed and validated several Quantitative Structure-Interference Relationship (QSIR) models to predict nuisance behavior. […] These models were employed for virtual profiling of the National Center for Advancing Translational Science's (NCATS) in-house library, and 256 compounds for each assay were selected for the experimental validation of nuisance behavior. The BA for these external predictions ranged from 58 to 78% for compounds within the applicability domains of the models. […] The models developed in this study, along with aggregation models previously developed by our group (SCAM Detective) were implemented in "Liability Predictor," an online tool which may be used as part of chemical library design or for triaging HTS hits. Both the models and the curated datasets are publicly available at https://liability.mml.unc.edu/.
SEQUENCE No. (e.g., 1, 2, 3, etc.); […] (e.g., Cells, Incubation, Reagent, etc.); VALUE; DESCRIPTION.
1; Reagent; 3 uL; Amplex Red and HRP mixture.
2; Compounds and control; 16 nL; Kalypsis pin tool (Wako USA) equipped with a 1536-well pin head. […]
6; Detection; Fluorescence, ViewLux microplate reader, 525 nm excitation, 598 nm emission.
NOTES (numbers refer to Sequence numbers above)
1. 3 uL of a mixture containing Amplex Red (25 uM final concentration) and horseradish peroxidase (HRP; 250 mU/mL final concentration) in assay buffer (HBSS) was dispensed into all wells of a 1536-well assay plate (solid-bottom black plate; Greiner Bio One, Monroe, NC).
2. A Wako Pin-tool (Wako Automation, Richmond, VA) was used to transfer 16 nL of compounds (consisting of 7-plates in qHTS format, final concentration range 18.3 nM to 114 uM) or control DA3003 (final concentration range 1.22 nM to 40 uM).
3. 15 min. incubation at room temperature protected from light.
4. 1 uL of DTT (prepared fresh; final concentration 250 uM) was dispensed for a final assay volume of 4 uL.
5. Plates were centrifuged (121xg, 15 seconds) and incubated for 30 minutes at room temperature protected from light.
6. Samples were read for fluorescence (Ex/Em = 525(20)/598(25) nm) on a ViewLux CCD imager (PerkinElmer). Data were normalized to DMSO (0% activity) and DA3003 (10 uM final concentration; 100% activity) and the resulting percent inhibition data were fitted to a 4-parameter Hill equation using NCATS in-house software.
On the technique in general: Quantitative high-throughput screening tests each substance at several concentrations.
Consider `O=C(NCCN1CCC2(CC1)C(=O)NCN2c1cccc(F)c1)c1ccc2ccccc2c1`, for which the “redox activity (% of DA3003)” value was 19.1%.
The value for `CC(C)C(=O)O[C@H]1[C@@H]2[C@H](C)C(=O)O[C@@H]2C[C@@H](C)[C@@H]2C=CC(=O)[C@]21C` was 2.39%.
Next, `N#Cc1ccc(N2CCN(C(=O)COc3ccc4[nH]cc(CCN)c4c3)CC2)cc1`: -3.35%; `CC1CCCCCC(=O)c2c(O)cc(O)cc2CC(=O)O1` (stereo not given): -2.99%; `CN1CN(c2ccccc2)C2(CCN(CCCC(=O)c3ccc(F)cc3)CC2)C1=O`: 16.8%.
The value for `COC1(C[S@@](=O)c2ccccc2)CCN(CCc2c[nH]c3ccc(F)cc23)CC1` was 7.51%; that for `COC1C=CC23c4cc5c(cc4COC2(O)CN(C)C3C1)OCO5` (stereo not given) was -2.62%.
Regarding `CN1C(=O)CN=C(c2ccccc2Cl)c2cc(Cl)ccc21`, the “redox activity (% of DA3003)” value is -2.48%.
The value for `N#CC(O[C@@H]1O[C@H](CO)[C@@H](O)[C@H](O)[C@H]1O)c1ccccc1` (stereo not given in full) was -16.3%.
The value for `C[C@]12CC[C@@H](O)C[C@@H]1CC[C@@H]1[C@@H]2CC[C@]2(C)C(=O)[C@@H](Br)C[C@@H]12` was -3.77%; that for `O=C(C[C@@H]1NCCC[C@H]1O)Cn1cnc2ccccc2c1=O` was -0.284%; that for `C=C1C(=O)OC2/C=C(\COO)CC/C=C(\COC(C)=O)CC(OC(=O)C(C)CC)C12` (stereo not given) was 9.47% [at 25.6 µM].
As to `OC(CNc1ccccc1)Cn1c2ccc(Br)cc2c2cc(Br)ccc21` (stereo not given), the “redox activity (% of DA3003)” value was -1.39%.
As to `Cc1[nH]c2ccc(Cl)cc2c1CCN(C)C`, the “redox activity (% of DA3003)” value was -6.94%.
Next, `CCCCn1cc(C(=O)c2cccc3ccccc23)c2ccccc21`: -5.26%.
The value for `CCCCCn1cc(C(=O)Oc2cccc3cccnc23)c2ccccc21` was 0.768%.
The value for `CC[C@H](C)[C@H](NC(=O)[C@H]1CCCCN1C)C(=O)N(COC(=O)CC(C)C)[C@H](C[C@@H](OC(C)=O)c1nc(C(=O)N[C@@H](Cc2ccc(O)cc2)C[C@H](C)C(=O)O)cs1)C(C)C` was -0.209% [at 1.02 µM]; that for `CC1=CC2/C=C(\C)CCCC(O)/C=C/C(=O)OC23C(=O)NC(CC(C)C)C3C1C` (stereo not given) was 8.88%.
With `CC1=C[C@H]2O[C@@H]3C[C@H]4OC(=O)/C=C/C=C/C(=O)OCC/C(C)=C/C(=O)OC[C@@]2(CC1)[C@]4(C)[C@]31CO1`, the “redox activity (% of DA3003)” value was 6.54% [at 25.6 µM].
The value for `CC(C)(NC(=O)[C@@H](N)Cc1ccc(O)cc1)C(=O)N[C@@H](Cc1cc2ccccc2[nH]1)C(=O)N[C@@H](Cc1ccccc1)C(=O)O` (H-Y[Aib][Ala(indol-2-yl)]F-OH) was 9.88% [at 11.5 µM].
Next, `C[C@]12CC[C@H](O[C@@H]3O[C@H](CO)[C@@H](O)[C@H](O)[C@H]3O)CC1CC[C@@H]1C2CC[C@]2(C)[C@@H](C3=CC(=O)OC3)CC[C@]12O` (stereo not given in full): 0.46% [at 25.6 µM]; `Cc1ccccc1CN1CCC(N2CCC(n3c(=O)[nH]c4ccccc43)CC2)CC1`: -0.419%.
Next, `C/C=C(\C)C(=O)OC1C2C3(C)CCC(OC4CC(OC)C(OC5OC(C)C(O)C(OC)C5O)C(C)O4)CC3CCC23OC32CCC(C(C)=O)C2(C)C1OC(=O)/C(C)=C/C` (stereo not given): 18.3% [at 11.5 µM]; `Cc1c(N2C(=O)[C@@H]3[C@H](O)CCN3C2=O)ccc(C#N)c1Cl`: -0.855%.
Take `O=C1CN=C(c2cccc(Br)c2)c2oc3ccccc3c2N1`: the “redox activity (% of DA3003)” value was -5.59%.
As for `CN1C(=O)[C@]23CC4C(C)(C)[C@@]5(C[C@@]41CN2CC[C@@]3(C)O)C(=O)Nc1c5ccc2c1OC=CC(C)(C)O2` (stereo not given in full), the “redox activity (% of DA3003)” value was 15.6% [at 25.6 µM].
With `C=C1[C@@H](C)[C@H]2[C@H](Cc3ccccc3)NC(=O)[C@]23[C@H](OC(C)=O)/C=C/[C@](C)(O)C(=O)[C@@H](C)C/C=C/[C@H]3[C@@H]1O`, the “redox activity (% of DA3003)” value was 2.21%.
The value for `CC1CCCC(O)CCC/C=C/c2cc(O)cc(O)c2C(=O)O1` (stereo not given) was -3.84%.
Next, `CO[C@H]1[C@@H](O)[C@@H](C)O[C@@H](O[C@@H]2C=C3C(OC(C)=O)CC4(O)C(CC[C@]5(C)[C@@H](C6=CC(=O)OC6)CC[C@]45O)[C@@]3(C)CC2)[C@@H]1O` (stereo not given in full): 17% [at 25.6 µM]; `CC[C@H]1/C=C\C=C/C[C@@H](C)[C@H](O)[C@@](C)(O)C(=O)[C@@H](C)[C@H](O)[C@@H](C)C(=O)[C@@H](C)[C@H](O)[C@@H](C)/C=C\C(=O)O[C@@H]2[C@H](C)[C@H](CC1)O[C@]1(CC[C@H](C)[C@H](C[C@@H](C)O)O1)[C@H]2C`: 2.81%.
The value for `CCC1(O)CCC2C3CCC4=CC(=O)CCC4C3CCC21CC` (stereo not given) was 8.75%; that for `CCOC(=O)C1(CCc2ccccc2)CCN(Cc2ccc(NC(C)=O)cc2)CC1` was 4.68%.
On to `CCOC(=O)Nc1ccc(NCc2c(C)cc(C)cc2C)cc1N`, for which the “redox activity (% of DA3003)” value was 19.4%.
With `CO[C@@H]1[C@@H](O)[C@@H](O[C@H]2CC[C@]3(C=O)C4CC[C@]5(C)[C@@H](C6=CC(=O)OC6)CC[C@]5(O)[C@@H]4CC[C@H]3C2)O[C@@H](C)[C@H]1O[C@@H]1O[C@H](CO[C@@H]2O[C@H](CO)[C@@H](O)[C@H](O)[C@H]2O)[C@@H](O)[C@H](O)[C@H]1O` (stereo not given in full), the redox activity (% of DA3003) is 5.87% [at 11.5 µM].
The value for `CN1CCc2cc3c(cc2[C@H]1[C@@H]1OC(=O)c2c1ccc1c2OCO1)OCO3` was -0.63%; that for `C[C@H]1O[C@@H](O[C@H]2CC[C@]3(C=O)C4CC[C@]5(C)[C@@H](C6=CC(=O)OC6)CC[C@]5(O)[C@@H]4CC[C@]3(O)C2)C[C@@H](O)[C@@H]1O` (stereo not given in full) was 5.48% [at 25.6 µM].
The value for `CCC1NC(=O)C2C(Cl)C(Cl)CN2C(=O)C(CC)NC(=O)CC(c2ccccc2)NC(=O)C(CO)NC1=O` (stereo not given) was 1.41% [at 25.6 µM].
Next, `CC[C@H]1C2CC3[C@@H]4N(C)c5ccccc5[C@]45C[C@@H]([C@H]2[C@H]5O)N3[C@@H]1O`: -2.51%; `CCC1C2CC3C4N(C)c5ccccc5C45CC(C2C5O)N3C1O` (stereo not given): -3.27%.
As to `CCOc1ccc(Oc2ccc(OCc3cc(F)ccc3F)cc2)c(N)c1`, the “redox activity (% of DA3003)” value is -4.57%.

These data come from PubChem BioAssay (NCATS).
